According to PubChem BioAssay AID905 (National Center for Advancing Translational Sciences (NCATS), 2007):
The list shows a part of the results. Records with an inconclusive call do not appear. Active and inactive are the calls of the source. Calls come from the whole dose curve; as a rule, active = well fitted curve in the direction sought with a large enough effect; inconclusive = small, poorly fitted or top-dose-only effect, or another doubt; inactive = no such curve, though single readings can be large or run the other way.

experiment: Cell Viability - CRE-beta lactamase CHO cell - 24 hr assay; conditions: CRE-bla CHO viability, ATP luminescence; series mostly up to 46.1 µM
Source text: NIH Molecular Libraries Screening Centers Network [MLSCN] NIH Chemical Genomics Center [NCGC] National Institutes of Environmental Health Sciences [NIEHS] National Toxicology Program [NTP] MLSCN Grant: 1X01MH079867-01 Assay Provider: Marshall W. Nirenberg, U.S. National Heart, Lung and Blood Institute NCGC Assay Overview: We have developed a 1536-well cell-based assay for quantitative high throughput screening (qHTS) against a number of cell lines to determine in vitro cytotoxicity of small molecules. This particular assay uses CRE-bla CHO cell line from Invitrogen.
NCGC Assay Protocol Summary: The CellTiter-Glo luminescent cell viability assay (Promega) is a homogeneous method to measure the number of viable cells in culture. The end point readout of this assay is based on quantitation of intracellular ATP, an indicator of metabolic activity, using the luciferase reaction. Luciferase catalyzes the oxidation of beetle Luciferin to oxyluciferin and light in the presence of ATP. The luminescent signal is proportional to amount of ATP present. Using the CellTiter-Glo luminescent cell viability assay, the amount of cellular ATP was measured in the CRE-bla CHO cell line with complete culture medium following compound treatment for 24 hours. The assay was performed in opaque white Kalypsys 1536-well plates. In the screen, tamoxifen was used as positive control. The selected compounds were measured for their ability to cause acute toxicity in the cell line, as reflected by a decrease in intracellular ATP levels, in a concentration-dependent manner. Data were normalized to the controls for basal activity (DMSO only) and 100% inhibition (100 uM tamoxifen). AC50 values were determined from concentration-response data modeled with the standard Hill equation. NCGC Assay Protocol Summary 1. Reagent; 5 uL; 2000 CHO cells/well 2. Time; overnight; 37 C incubation 3. Compounds; 23 nL; 5.9 nM to 46 uM 4. Controls; 23 nL; Tamoxifen 4.5 nM to 92 uM 5. Time; 24 hr; 37 C incubation 6. Reagent; 5 uL; CellTiter Glo reagent 7. Time; 20 min; Room Temperature 8. Detection; Luminescence; Viewlux plate reader Keywords: cell viability, cytotoxicity, CHO cell line, luminescence, MLSMR, MLSCN, NIH Roadmap, qHTS, NCGC

| SMILES | outcome |
| --- | --- |
| COc1ccc(CCNC(=O)CSc2nc(C)nc3c2oc2ccccc23)cc1OC | inactive |
| Cc1nn(-c2ccccc2)c2sc(C(=O)N(Cc3ccco3)C(C)C(=O)NC(C)(C)C)cc12 (stereo not given) | inactive |
| CCc1nc(Nc2ccc3nccnc3c2)c2oc3ccccc3c2n1 | inactive |
| CC1CCc2sc3nc(N4CCN(CCO)CC4)n4ncnc4c3c2C1 (stereo not given) | inactive |
| Cc1nc(SCC(=O)Nc2cc(C)on2)c2c3c(sc2n1)CCCC3 | inactive |
